# PTHR1 ag – agonists of human PTHR1 parathyroid hormone receptor; Q03431; Potency, µM (series often up to 115 µM), actives largely listed as activators; HEK293 GP2 PTHR1 cells, GloSensor cAMP luminescence, 1 h; 0.075% of 410,000 active; AID 743266; further: nearly all actives have a fitted effect of over 55% in size
#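 HEK-293-derived GP2 cells expressing PTHR1 and a GloSensor cAMP reporter, 3,000/well, plated overnight, given luciferin plus IBMX (each 0.5 mM as added) for 1 h at 37 °C, then compound for 1 h at 37 °C. Luminescence was read after 15 min at room temperature.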
# B2AR arrestin – recruits beta-arrestin to the human beta2-adrenergic receptor. beta-arrestin recruitment to beta2AR, cell-based reporter. Potency, µM (series often up to 46.1 µM), most hits filed as activators. 0.02% of 330,000 active. AID 492947; further: nearly all actives have a fitted effect of over 65% in size
# DRD3 agonist – agonists of human D3 dopamine receptor; P35462; D3R DiscoveRx beta-arrestin cells, luminescence, 90 min; max activation, %; 0.58% of 410,000 active; in the data active means max activation above about 30%
# Target sequence (P35462 whole entry, looked up): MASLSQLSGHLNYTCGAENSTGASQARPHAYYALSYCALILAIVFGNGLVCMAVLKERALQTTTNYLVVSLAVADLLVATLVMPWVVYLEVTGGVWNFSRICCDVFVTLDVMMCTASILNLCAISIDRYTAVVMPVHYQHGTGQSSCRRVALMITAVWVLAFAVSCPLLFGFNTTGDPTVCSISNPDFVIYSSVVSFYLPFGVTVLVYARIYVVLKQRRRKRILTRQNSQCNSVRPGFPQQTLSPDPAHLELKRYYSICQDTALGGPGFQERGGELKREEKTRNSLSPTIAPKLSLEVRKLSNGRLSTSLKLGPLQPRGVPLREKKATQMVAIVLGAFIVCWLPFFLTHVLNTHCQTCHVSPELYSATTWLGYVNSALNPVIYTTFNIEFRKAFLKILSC
#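 Agonist mode: compounds and dopamine controls were applied to plated cells for 90 min at 37 degrees C after an overnight attachment at 1500 cells/well. Luminescent read-out followed 30 - 60 minutes at room temperature with DiscoveRx detection reagent.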
# DRD3 antagonist – antagonists of human D3 dopamine receptor; P35462; D3R cells, DiscoveRx beta-arrestin luminescence, antagonist mode; hits give low values; max response, negative = inhibition, %; 2.5% of 360,000 active; AID 652054; in the data active means max response below about -50%; inconclusive means no clear call, values can overlap the other calls
#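 Cells expressing the human receptor were seeded at 1500 cells/well, incubated overnight at 37 degrees C in 5% CO2, then exposed to library compounds with dopamine controls for 90 minutes at 37 degrees C before luminescent detection.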
# RGS4 inh – inhibitors of human regulator of G protein signaling 4 | P49798 | Potency, µM (top dose mostly 114 µM), actives largely listed as inhibitors | Transcreener GDP fluorescence polarization, RGS4-accelerated GTP hydrolysis | AID 504845 | 0.039% of 390,000 active; further: nearly all actives have a fitted effect of over 75% in size
#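 MLSMR compounds (23 nl, pin-transferred) preincubated 10 min at room temperature with a 500nM (2x) first reagent, then RGS4 at 900nM (2x) plus Transcreener GDP mix added; fluorescence polarization (620/688 nm) read before and after 90 min at 30 °C.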
# BRCA1 expr up – BRCA1 expression activation; MCF7-BRCA1-FFLuc reporter, luminescence, 48 h; response scale: scaled: vehicle 0%, 10 µM genistein 100%; Potency, µM (titrated, usually from 46.1 µM), hits mostly activators; 1.1% of 380,000 active; further: nearly all actives have a fitted effect of over 80% in size
#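 Quantitative HTS in MCF7 cells stably reporting BRCA1 expression via firefly luciferase. Compound treatment lasts 48 h at 37 °C in phenol-red free MEM. Activation is expressed relative to genistein at 10 microM and DMSO.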
# A number is an active result; n = inactive; u = inconclusive; x = not tested or not shown; ! = a repeat was not active. Compounds with a hit are over-represented: about 3.7% of the library has one in this group of screens. Unless noted, the call rests on the fitted dose curve; in most records, active means well fitted curve in the direction sought with a large enough effect; inconclusive means small, poorly fitted or top-dose-only effect, or another doubt; inactive means no such curve, though single readings can be large; an effect the other way counts as inactive or inconclusive.
SMILES,PTHR1 ag,B2AR arrestin,DRD3 agonist,DRD3 antagonist,RGS4 inh,BRCA1 expr up
COc1ccc(S(=O)(=O)n2ccnc2C)c(C)c1C,n,n,n,n,n,n
COc1ccc(OC)c(-n2c(SCC(=O)Nc3cc(C)on3)nnc2-c2c[nH]c3ccccc23)c1,n,n,n,-51,n,n
O=C(O)C1CCN(c2ccc(S(=O)(=O)N3CCCCC3)cc2[N+](=O)[O-])CC1,n,n,n,n,n,n
O=C(O)/C=C/C(=O)Nc1ccc(Cl)c(C(=O)O)c1,n,n,n,n,n,n
Cc1cc2c(cc1S(=O)(=O)N1CCC(C(N)=O)CC1)OCC(=O)N2,n,x,n,x,n,x
CC(C)C(=O)Nc1cccc(NC(=O)c2cc3ccccc3o2)c1,n,n,n,n,n,10µM
COc1ccc(CCNC(=O)CCCn2nc(C)c([N+](=O)[O-])c2C)cc1OC,n,n,n,n,n,n
c1ccc(CN2CCC(Nc3ncnc4sccc34)CC2)cc1,n,n,n,u,n,n
CC(C)(C)C1CCC(OCC(O)CN2CCN(c3ccccn3)CC2)CC1 (stereo not drawn),n,n,65,n,n,n
Cn1cccc1/C=C(/C#N)C(N)=S,n,n,n,-63,n,n
Cc1ccc(CN(C)C(=O)c2cc(S(=O)(=O)N3CCOCC3)ccc2F)o1,n,n,n,n,n,n
CC1=C(C(N)=O)C(c2cccc(Br)c2)n2nc(SCc3ccccc3Cl)nc2N1 (stereo not drawn),n,x,55.9,x,n,n
CCOC(=O)C1(CCOc2ccccc2)CCN(Cc2ccccc2O)CC1,n,x,n,n,n,n
CCOc1ccc(C(C)=O)cc1CSC(=N)N,n,n,n,n,n,n
Cc1cc(C)c2c(=O)n(CC(=O)NCCCN3CCOCC3)sc2n1,n,n,n,n,n,n
CCOC(=O)C1(CCOc2ccccc2)CCN(Cc2ccc(OC)cc2)CC1,n,x,n,-72,n,n
COc1cccc(CNC(=O)CN2C(=O)CSc3c2c(C)nn3-c2ccccc2)c1,n,x,n,x,n,n
COCCOC1CCN(C(=O)C2CCC(=O)N(CCc3ccccc3)C2)CC1 (stereo not drawn),n,n,n,n,n,n
C=CCNCC#CCOc1ccc(OC)cc1,n,n,n,-62.0,n,n
NC(=O)CC[C@@H]1NC(=O)[C@H](CO)NC(=O)c2cc([N+](=O)[O-])cc(I)c2OCC[C@@H](C(N)=O)NC1=O,n,n,n,n,n,n
CCOC(=O)Cc1ccc(-c2ccccc2)cc1,x,x,n,x,x,x
COc1ccccc1N1C(N)=NC(N)=NC1(C)C,n,n,n,-53.0!,n,n
Cc1ccc(-c2nc(-c3cccnc3)no2)c(C)c1,n,n,n,n,n,6.31µM
O=C(c1ccc2c(c1)OCO2)C1CCCN(Cc2ccc3cccc(F)c3n2)C1 (stereo not drawn),n,n,n,n,n,n
Cc1ccc(NC(=S)NC(=O)C2CC2)c(C)c1,n,n,n,n,n,11.2µM
SMILES,PTHR1 ag,B2AR arrestin,DRD3 agonist,DRD3 antagonist,RGS4 inh,BRCA1 expr up
CC(=O)Nc1ccn(C2COC(COC(=O)c3ccccc3)O2)c(=O)n1 (stereo not drawn),x,x,n,x,x,x
Cc1ccc2oc(=O)cc(CN3CCCCC3)c2c1,n,n,n,n,n,n
O=S(=O)(Nn1c(O)c(C=C2N=c3ccccc3=N2)sc1=S)c1ccccc1,n,n,n,n,n,n
Cc1ccccc1CC1CCN(CCCNC(=O)Nc2ccccc2)CC1,n,n,n,-83,n,n
O=C(CSc1nnc2sc3ccccc3n12)c1ccco1,n,n,n,n,n,12.6µM
COc1ccccc1/C=N/Nc1nccnc1Cl,n,n,n,n,n,11µM
COc1ccc(CCN=Cc2ccccc2O)cc1OC,n,n,n,n,n,n
COc1ccc(NC(=O)c2ccc(Oc3ncccn3)cc2)cc1,n,n,n,n,n,8.91µM

# High-throughput results as filed in PubChem.
